Sampled rows, rich in hits. Any-hit rate of the full collection: about 17%.
HepG2 tox – qHTS for Inhibitors of TGF-b: Cytotox Counterscreen; HepG2 CAGA-GFP viability, ATP luminescence, 18 h; Potency, µM (doses to about 46.1 µM), for inactives: at the highest dose activity change, negative = cytotoxicity, hits mostly cytotoxic; actives 0.76% (n = 410,000)
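CellTiter-Glo luminescence gave cytotoxicity after 18 hours at 37 degrees C. The cells were HepG2 CAGA-GFP in 1% FBS DMEM, stimulated with 500 pg/mL TGF-beta after compound addition. %Activity was normalised to no-cell wells (complete cell-killing) and DMSO (no toxicity), and curves were fitted and classified.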
ATXN viability – Viability Counterscreen for Primary qHTS for Inhibitors of ATXN expression; S2 cells (HEK-293 line with an ATXN2-luciferase reporter) viability, CellTiter-Fluor protease fluorescence, 24 h; Potency, µM (top dose mostly 56.7 µM), hits mostly cytotoxic; actives 0.49% (n = 400,000); AID 651635, 2014; also: nearly all actives have a fitted effect of over 40% in size
ATXN2 expr inh – Primary qHTS for Inhibitors of ATXN expression; HEK-293 ATXN2-luciferase reporter, luminescence, 24 h; Potency, µM (top dose mostly 57 µM), for the others: at the highest dose activity change, negative = inhibition, usual class: inhibitors; actives 0.72% (n = 360,000); AID 1745845, 2022; also: % is scaled to controls: 0 for no effect and ±100 for the full control effect; nearly all actives have a fitted effect of over 55% in size
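qHTS (up to 57 uM final) was run with 24 h compound exposure of reporter cells at 37 °C. Each well was multiplexed: SteadyGlo luminescence measured ATXN2-luciferase expression after a fluorogenic Gly-Phe-AFC viability readout (25 uM final).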
DT40 TDP1 no CPT – qHTS for Inhibitors of human tyrosyl-DNA phosphodiesterase 1 (TDP1): qHTS in cells in absence of CPT | DT40 Tdp1-/- hTDP1 cells, no CPT, ATP luminescence, 48 h | Potency, µM (titrated, usually from 46.2 µM), for inactives: at the top dose activity change, negative = growth inhibition, actives largely listed as inhibitors | actives 15% (n = 420,000); also: % is scaled to controls: 0 for no effect and ±100 for the full control effect; nearly all actives have a fitted effect of over 55% in size
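Readout: luminescence from CellTiter-Glo after 30 min in the dark at RT. Cells: DT40 Tdp1-/- with stable hTDP1, 400/well. Exposure: compounds alone, ≥48 hr, 37 °C.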
DT40 TDP1 CPT – qHTS for Inhibitors of human tyrosyl-DNA phosphodiesterase 1 (TDP1): qHTS in cells in presence of CPT | chicken DT40 Tdp1-/-;hTDP1 cells + 20 nM CPT, ATP luminescence, 48 h | Potency, µM (series often up to 46.2 µM), for the others: at the highest dose activity change, negative = growth inhibition, most hits filed as inhibitors | actives 12% (n = 420,000) | AID 686979, 2013; also: % is scaled to controls: 0 for no effect and ±100 for the full control effect; nearly all actives have a fitted effect of over 55% in size
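Chicken DT40 Tdp1-/- cells complemented with human TDP1, 400 cells/well, exposed to compounds plus 20 nM camptothecin for at least 48 h at 37 C; viability read as ATP content by CellTiter-Glo luminescence.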
TGFb inhibitor – qHTS for Inhibitors of TGF-b | HepG2 CAGA-GFP TGF-b/SMAD3 reporter, GFP fluorescence, 18 h; TGF-beta stimulated, 500 pg/mL final | Potency, µM (doses to about 46.1 µM), without a hit: top-dose activity, negative = inhibition, hits mostly inhibitors | actives 1.2% (n = 410,000) | AID 588855, 2011; also: % is scaled to controls: 0 for no effect and ±100 for the full control effect; nearly all actives have a fitted effect of over 65% in size
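HEPG2 CAGA-GFP reporter cells (1000/well, DMEM with 1% FBS) received compounds, then recombinant TGF-beta at 500 pg/mL final for 18 hours at 37 degrees C. Per-cell GFP summed per well was normalised to unstimulated and stimulated DMSO controls before curve fitting.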
* = called active by the depositor; i = inactive; ? = inconclusive; nt = no result given; ! = not confirmed by another sample; [ ] = remark or other dose. Calls follow the shape of the dose curve; as a rule, active = well fitted curve in the direction sought with a large enough effect; inconclusive = small, poorly fitted or top-dose-only effect, or another doubt; inactive = no such curve, though single readings can be large; an effect the other way counts as inactive or inconclusive. Potency is read from the fitted curve at half-maximal effect.

SMILES	HepG2 tox	ATXN viability	ATXN2 expr inh	DT40 TDP1 no CPT	DT40 TDP1 CPT	TGFb inhibitor
CSc1nccn1C(=O)c1ccccc1[N+](=O)[O-]	-11%	i	3%	2%	-20%	-23%
Clc1ccccc1Nc1nc(NCC2CC2)nc2ccsc12	-22%	i	-16%	21µM*	21µM*	-7%
O=C1[C@H](Cc2ccccc2)NCCCC[C@H](c2ccc(Cl)cc2)N1Cc1ccccc1	-24%	i	?	16µM*!	?	?
CCC(C)NC(=O)c1cc2c(=O)[nH]c3ccc(C)cc3c2s1 (stereo not given)	-10%	i	-14%	?	?	11%
COc1cccc(/C=C/C(=O)OCC(=O)NCC2CCCO2)c1OC (stereo not given)	9%	?	-19%	-1%	-5%	-3%
O=C(NCC(c1cccnc1)N1CCN(Cc2ccccc2)CC1)C(=O)Nc1cccc(Cl)c1 (stereo not given)	-5%	i	?	13µM*	15µM*	-8%
Cc1noc2ncnc(Oc3ccc4ccccc4c3)c12	-51%	i	3%	-7%	-4%	-2%
Cc1cc(C)nc(N2CCC(C(=O)Nc3ccc4c(c3)OCO4)CC2)n1	1%	i	2%	9.2µM*	8.2µM*	0%
CC(C)(C)c1ccc(C(=O)NCc2ccc(Cl)cc2)cc1	-23%	i	4%	-9%	-15%	8%
CCc1cccc(NC(c2ccccc2)c2nnc(-c3ccccc3F)o2)c1 (stereo not given)	-4%	i	-10%	21µM*	?	?
Cc1c(C(=O)NC2CCCC2)sc2ncnc(NCCN(C)C)c12	nt	i	nt	7%	-5%[9.04 µM]	nt
Cc1ccc(C)c(CN2C(=O)c3ccccc3S(=O)c3ccc(C(=O)N4CCCCC4)cc32)c1 (stereo not given)	0%	i	16%	16µM*	16µM*	?
Cc1cc(C)c(C)c(C(=O)C(=O)c2ccccc2)c1	-2%	i	11%	1%	-2%	3%
COc1cc(C(=O)NC2(C(F)(F)F)C(=O)NC(C)=C2C#N)cc(OC)c1OC (stereo not given)	-21%	i	4%	-2%	1%	-6%
COc1ccccc1NC(=O)c1cc2c(CO)cnc(C)c2oc1=Nc1ccc(OC)c(OC)c1	-12%	i	-23%	?	9.2µM*	-1%
CCOC(=S)SCC(=O)Nc1nc(C)c(C)s1	-43%	?	nt	21µM*	16µM*	?
Cc1ccc2cc(C)c(N3CCN(c4ccccn4)CC3)nc2c1	-39%	i	-16%	?	18µM*	-19%
CC(C)Oc1cccc(C(=O)Nc2ccc(-c3nc4cc(Cl)cc(Cl)c4o3)cc2)c1	2%	i	0%	-17%	-21%	-5%
Cc1ccc2c(c1)C(=O)C(=O)N2Cc1ccc(Br)cc1	-31%	?	-36%	0.65µM*	0.92µM*	?
COc1cccc(CC(=O)OCC(=O)NNC(=O)c2ccc(Br)cc2)c1	-4%	i	-7%	17%	5%	13%
CCN1CCN(c2cc(N3CCc4ccccc4C3)c(F)cc2[N+](=O)[O-])CC1	-57%	i	-33%	10µM*	16µM*	?
COC(=O)c1ccccc1NC(=O)CN(C)S(=O)(=O)c1ccc(OC)cc1	-1%	i	-4%	?	?	-14%
O=C(c1ccc(S(=O)(=O)NCC2CCCO2)cc1)N1CCN(c2ccccc2F)CC1 (stereo not given)	-8%	i	-15%	-11%	-10%	0%
Cc1ccc(Cl)cc1N1CCN(C(=O)CN(C2CCCCC2)S(C)(=O)=O)CC1	-13%	i	-24%	8.2µM*	15µM*	0%
N#Cc1sc2nc(C3CC3)cc(-c3ccc(Cl)cc3)c2c1N	-10%	nt	-19%	?	16µM*	-13%
SMILES	HepG2 tox	ATXN viability	ATXN2 expr inh	DT40 TDP1 no CPT	DT40 TDP1 CPT	TGFb inhibitor
CCOC(=O)c1c(NC(C)=O)c2c3c(sc2n1Cc1ccc(Cl)cc1)CCCC3	-2%	nt	nt	15µM*	?	nt
CCN1CCN(CC(=O)Nc2ccc(C(C)=O)cc2)CC1	3%	i	-15%	5%	2%	-12%
COCc1nnc(SCC(=O)NCc2ccccc2)n1-c1ccccc1	-3%	i	0%	2%	-1%	-15%
CCCc1cc(=O)[nH]c(Nc2cc(C)cc(C)c2)n1	-4%	?	-7%	?	?	-29%
CN(C)c1ccc(/C=C/c2cc3ccccc3c[n+]2C)cc1	-27%	nt	nt	0.1µM*	0.089µM*	10µM*
COc1cc(NC(=O)c2cc(S(=O)(=O)N3CCCCC3)ccc2N2CCOCC2)cc(OC)c1	-10%	i	2%	21µM*	21µM*	-23%
CCc1ccc(-c2cc(C(=O)Nn3cnnc3)c3ccccc3n2)cc1	8.9µM*	i	?	13µM*	7.3µM*	?
Cc1ccc(-n2c(SCC(N)=O)nc3c(oc4ccccc43)c2=O)cc1	-24%	?	-8%	18µM*	?	-16%
COc1ccc(-c2noc(CSc3nnc(-c4ccc(Cl)cc4)n3C)n2)cc1OC	-44%	i	-21%	16µM*	?	?
Cc1ccc(C)c(NC(c2ccccc2)c2nnc(-c3ccccc3F)o2)c1 (stereo not given)	-25%	i	4%	?	?	-30%
O=C(CSc1nnc(-c2ccc(F)cc2)c2ccccc12)Nc1cccc(Cl)c1	-16%	?	7%	?	?	-19%
CCOC(=O)c1ccc(NC(=S)N2CCC(C(N)=O)(N3CCCCC3)CC2)cc1	-11%	i	-25%	-17%	-10%	-8%
Cc1cc2ncn(C(=O)c3ccc(F)cc3)c2cc1C	1%	i	-7%	-24%	5%	0%
COc1ccc(CCNCc2ccccc2N2CCCC2)cc1	-24%	i	?	?	18µM*	13%

Screening data from PubChem.
